Results as given in PubChem BioAssay (NCATS).
Results filed as inconclusive are left out. Activity calls are given as the source filed them. Calls follow the shape of the dose curve; as a rule, active = well fitted curve in the direction sought with a large enough effect; inconclusive = small, poorly fitted or top-dose-only effect, or another doubt; inactive = no such curve, though single readings can be large; an effect the other way counts as inactive or inconclusive.

Experiments:
[1] = biological target: Glutathione peroxidase 1 (Homo sapiens) (UniProt P07203); assay: Primary qHTS Assay for Inhibitors of Recombinant Selenoprotein Glutathione Peroxidase 1 (GPX1) (AID 1845191); also: nearly all actives have a fitted effect of over 65% in size; also: potency is read from the fitted curve at half-maximal effect; as to activity, negative = inhibition: % is scaled to controls: 0 for no effect and ±100 for the full control effect
Glutathione peroxidase 1 (Homo sapiens), sequence (P07203 whole entry, looked up): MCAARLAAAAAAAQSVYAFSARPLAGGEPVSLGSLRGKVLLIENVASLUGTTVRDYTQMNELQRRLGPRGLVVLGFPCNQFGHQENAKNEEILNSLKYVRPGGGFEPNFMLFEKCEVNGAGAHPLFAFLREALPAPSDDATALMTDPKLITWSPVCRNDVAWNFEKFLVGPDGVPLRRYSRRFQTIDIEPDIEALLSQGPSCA
Procedure, shortened: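 GR-coupled readout: NADPH consumption tracked by fluorescence, ex 340/em 450 nm, at t=0 and after 15 min at RT. Final mix 10 nM GPX1, 1 mM GSH, 0.5 mM CHP, 0.5 mM NADPH, 100 nM GR, 0.01% BSA, following 30 min enzyme–compound preincubation.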

[2] = biological target: Phospholipid hydroperoxide glutathione peroxidase GPX4 (Homo sapiens) (UniProt P36969); assay: Primary qHTS Assay for Inhibitors of Recombinant Selenoprotein Glutathione Peroxidase 4 (GPX4) (AID 1845192); also: nearly all actives have a fitted effect of over 65% in size; also: potency is read from the fitted curve at half-maximal effect; as to activity change, negative = inhibition: series mostly up to about 50 µM; % is scaled to controls: 0 for no effect and ±100 for the full control effect
Phospholipid hydroperoxide glutathione peroxidase GPX4 (Homo sapiens), sequence (P36969 whole entry, looked up): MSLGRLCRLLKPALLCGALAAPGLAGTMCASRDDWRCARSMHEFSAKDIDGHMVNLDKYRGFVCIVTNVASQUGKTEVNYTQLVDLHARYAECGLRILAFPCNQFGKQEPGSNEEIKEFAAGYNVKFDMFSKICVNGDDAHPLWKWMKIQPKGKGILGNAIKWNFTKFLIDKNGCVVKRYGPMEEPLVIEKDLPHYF
Procedure, shortened: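 Steps: GPX4 plus compound, 30 min RT; add GR/GSH/NADPH master mix; start with cumene hydroperoxide; read 340/450 nm fluorescence at 0 and 15 min. Finals were 200 nM GPX4, 1 mM GSH, 0.5 mM CHP, 0.5 mM NADPH, 100 nM GR.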

[3] = biological target: Luciferin 4-monooxygenase (Photinus pyralis) (UniProt P08659); assay: Primary firefly luciferase (FLuc) qHTS assay for identification of artifact compounds. (AID 1845220); also: nearly all actives have a fitted effect of over 60% in size;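 as to activity change, negative = inhibition: series mostly up to about 54 µM; plate controls were DMSO vehicle for no effect and no enzyme for full effect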
Procedure, shortened: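 D-luciferin and ATP (10 uM each, final) in Tris acetate buffer pH 7.6 were incubated with compounds for 15 min at room temperature. The reaction was started with 10 nM Photinus pyralis luciferase and luminescence read after 5 min. Percent inhibition was fitted to a 4-parameter Hill equation.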

[4] = Primary fluorescence-based thiol-reactive (MSTI) qHTS assay for identification of artifact compounds. (AID 1845221); also: nearly all actives have a fitted effect of over 65% in size; also: potency is read from the fitted curve at half-maximal effect;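 as to activity change, negative = thiol reactive: series mostly up to about 54 µM; thiol-reactive compounds lower the probe fluorescence signal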
Procedure, shortened: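 First, 4 uM MSTI in 2% DMSO/PBS pH 7.4 was dispensed; next, compounds were added; then plates sat 1 h at room temperature without light. Finally, emission at 598 nm was recorded.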

[5] = tested on: Nanoluciferase (engineered Oplophorus gracilirostris luciferase); assay: Primary Nanoluciferase (NLuc) qHTS assay for identification of artifact compounds. (AID 1845222); also: potency is read from the fitted curve at half-maximal effect;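 as to activity, negative = inhibition: series mostly up to about 54 µM; 0% = DMSO and -100% = no enzyme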
Procedure, shortened: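 Diluted conditioned medium from NLuc-expressing S16 cells treated with compounds for 15 min at room temperature, then Nano-Glo substrate added; luminescence read after 5 min. Percent inhibition versus no-enzyme and DMSO controls fitted to 4-parameter Hill equation.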

[6] = Primary redox qHTS assay for identification of artifact compounds. (AID 1845223);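 also: 0% = DMSO and 100% = reference compound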
Procedure, shortened: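 Redox-cycling detection via DTT (250 uM final) oxidation coupled to Amplex Red (25 uM)/HRP (250 mU/mL) in HBSS. 15 min preincubation plus 30 min after DTT, room temperature. Ex/Em 525/598 nm; 4-parameter Hill fit against DMSO and 10 uM DA3003.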

C[C@@H](N[C@H]1CCCC[C@@H]1NC(=O)c1ccc(Cl)cc1)c1cccc2ccccc12
inactive: Potency [1] | Potency [2] | Potency [3] | Potency [4] | Potency [5] | Potency [6]

C/C(=C\CO[C@@H]1O[C@H](CO[C@H]2OC[C@](O)(CO)[C@H]2O)[C@@H](O)[C@H](O)[C@H]1O)C(C)(C)O
inactive: Potency [1] | Potency [2] | Potency [3] | Potency [4] | Potency [5] | Potency [6]

NCC(CNc1nc(Nc2cccc(NC(=O)N3CCCC3)c2)ncc1I)C(=O)c1cccs1 (stereo not given)
inactive: Potency [1] | Potency [2] | Potency [3] | Potency [4] | Potency [5] | Potency [6]

C=C1C(=O)OC2C3=C(C)C(=O)CC3C(C)CC(O)C12 (stereo not given)
inactive: Potency [1] | Potency [2] | Potency [3] | Potency [5] | Potency [6]
active: Potency [4] 11.9 µM

CC(C)(C)Oc1ccc(OCC2Cc3ccccc3CN2C(=O)c2cccc3ccccc23)cc1 (stereo not given)
inactive: Potency [1] | Potency [2] | Potency [3] | Potency [4] | Potency [5] | Potency [6]

O=S(=O)(NCc1cccc2ccccc12)c1cc(Cl)c(Oc2cccc(N3CCNCC3)c2)s1
inactive: Potency [1] | Potency [2] | Potency [3] | Potency [4] | Potency [5] | Potency [6]

N#Cc1ccc(-c2ccc(S(=O)(=O)Nc3cccc(N)n3)cc2)cc1
inactive: Potency [1] | Potency [2] | Potency [3] | Potency [4] | Potency [5] | Potency [6]

CS/C=C/C(=O)O[C@@H]1CCC2=CC(=O)C(=C(C)C)C[C@]2(C)[C@H]1C
inactive: Potency [1] | Potency [2] | Potency [3] | Potency [4] | Potency [5] | Potency [6]

CCCCc1ccc(NS(=O)(=O)c2ccc(F)cc2)cc1
inactive: Potency [1] | Potency [2] | Potency [3] | Potency [4] | Potency [5] | Potency [6]

C/C(=C/CO)CCC1C(C)CCC2C(C)(C)CCCC12C (stereo not given)
inactive: Potency [1] | Potency [2] | Potency [3] | Potency [4] | Potency [5] | Potency [6]

CC(=O)O[C@@H]1[C@H](O[C@@H]2O[C@@H](CO)[C@H](O)[C@H]2O)[C@@H](O[C@@H]2O[C@@H](C)[C@H](O[C@@H]3OC[C@@H](O)[C@H](O)[C@H]3O)[C@@H](O)[C@H]2O)[C@H](OC(=O)[C@]23CCC(C)(C)C[C@H]2C2=CCC4[C@@]5(C)CC[C@H](O[C@@H]6O[C@H](C(=O)O)[C@@H](O)[C@H](O)[C@H]6O[C@@H]6O[C@H](CO)[C@H](O)[C@H](O)[C@H]6O)[C@@](C)(C=O)C5CC[C@@]4(C)[C@]2(C)C[C@H]3O)O[C@@H]1C (stereo not given in full)
inactive: outcome [1] inactive [at 9.52 µM] | activity change, negative = inhibition [2] -0.242% [at 9.73 µM] | outcome [3] inactive [at 11.6 µM] | activity change, negative = thiol reactive [4] 435% [at 11.5 µM] | activity, negative = inhibition [5] 0% [at 11.6 µM] | redox activity (% of DA3003) [6] 9.67% [at 11.5 µM]

COc1ccc(-c2ccccc2)cc1NS(=O)(=O)c1cc(Cl)cc(Cl)c1O
active: Potency [5] 7.38 µM
inactive: Potency [1] | Potency [2] | Potency [3]

CCN(c1cc(-c2ccc(CN3CCOCC3)cc2)cc(C(=O)NCc2c(C)cc(C)[nH]c2=O)c1C)C1CCOCC1
inactive: Potency [1] | Potency [2] | Potency [3] | Potency [4] | Potency [6]

CCN(CC)CCCCCCNc1cc(OC)cc2c(C)ccnc12
inactive: Potency [1] | Potency [2] | Potency [3] | Potency [5]

O=C(NCCCNC(=O)c1ccc[nH]c1=O)c1cc(-c2ccccc2)on1
inactive: Potency [1] | Potency [2] | Potency [3] | Potency [4] | Potency [6]

CC(=O)O[C@@H]1C2=C(O)C(=O)[C@](C)(OC(C)=O)C(=O)C2=CO[C@@]12O[C@@H](C)CC[C@H]2OC(C)=O
inactive: Potency [1] | Potency [2] | Potency [3] | Potency [5]

COc1ccc(CNc2nc(N(CCO)CCO)nc3c2ncn3C(C)C)cc1
inactive: Potency [1] | Potency [2] | Potency [3] | Potency [5]

NCCOc1cc(C(=O)Nc2cc(OCCN)c3ccccc3n2)nc(C(=O)Nc2cc(OCCN)c3ccccc3n2)c1
inactive: Potency [1] | Potency [2] | Potency [3] | Potency [5]

COc1cc(CCc2ccc(OCC=C(C)C)cc2)cc(OC)c1OC
inactive: Potency [1] | Potency [2] | Potency [3] | Potency [5]

C/C=C(\C)C(=O)OC1C=C(C)CC(OC(=O)c2ccc(O)cc2)C2C1(C)CCC2(O)C(C)C (stereo not given)
inactive: Potency [1] | Potency [2] | Potency [3] | Potency [5]

C[C@@H]1C[C@H](C)CN(CCC(=O)Nc2ccc(Br)cc2)C1
inactive: Potency [1] | Potency [2] | Potency [3] | Potency [4] | Potency [6]

COc1c(F)cccc1C(=O)N1C[C@@H](C)CC[C@H]1CNc1ccc(Br)cn1
inactive: Potency [1] | Potency [2] | Potency [3] | Potency [4] | Potency [6]

COc1ccc(C2Oc3c(OC)cc(CCCO)cc3C2COC2OC(CO)C(O)C(O)C2O)cc1OC (stereo not given)
inactive: Potency [1] | Potency [2] | Potency [3] | Potency [5]

C=CC(C)(O)CC/C=C(/C)COC(=O)C(C)C1CCC(C)(C=C)O1 (stereo not given)
inactive: Potency [1] | Potency [2] | Potency [3] | Potency [4] | Potency [6]

C[C@H](Nc1ncnc2nc[nH]c12)c1cc2cccc(Cl)c2c(=O)n1-c1ccccc1
inactive: Potency [1] | Potency [2] | Potency [3] | Potency [4] | Potency [6]

CC(C)(Cc1nc(-c2ccc(O)cn2)no1)C(=O)NC1=C(C(=O)O)CCCC1
inactive: Potency [1] | Potency [2] | Potency [3] | Potency [4] | Potency [6]

CN(C)C(=O)C(=O)c1cn(C)c2cc(Cl)c(C(=O)N3CCC(Cc4ccc(F)cc4)CC3)cc12
inactive: Potency [1] | Potency [2] | Potency [3] | Potency [5]

Cc1ccc(NC(=O)C(C)C)cc1C1CCN(Cc2ccc(Oc3ccc(F)c(F)c3)cc2)CC1
inactive: Potency [1] | Potency [2] | Potency [3] | Potency [5]

CC(F)(F)CN1CCOc2c(nn(-c3ccccc3Cl)c2-c2ccc(Cl)cc2)C1=O
inactive: Potency [1] | Potency [2] | Potency [3] | Potency [4] | Potency [6]

O=C(Nc1ccc(N(Cc2ccsc2)C(=O)Cn2nnc3ccccc32)cc1)C1CC1
inactive: Potency [1] | Potency [2] | Potency [3] | Potency [4] | Potency [6]

CC[C@@H](C)Nc1cc(C(=O)NC2CC3CC[C@@H](C2)N3c2ccc(C(=O)C3CC3)cn2)c(C)cc1C(N)=O (stereo not given in full)
inactive: Potency [3] | Potency [5]
active: Potency [1] 16.3 µM | Potency [2] 2.55 µM
